According to PubChem BioAssay (NCATS):
Records with an inconclusive call do not appear. Calls of active or inactive are those of the source. Unless noted, calls come from the whole dose curve; as a rule, active = well fitted cell-killing curve with a large enough effect; inconclusive = small, poorly fitted or top-dose-only effect; inactive = flat fitted curve, though single readings scatter.

Key:
[1] = Cell Viability - LYMP2-025 (AID 976);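 note: series mostly up to about 92 µM; plate controls were DMSO only for no effect and tetraoctylammonium bromide control for full effect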
In short: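 CellTiter-Glo luminescence (cellular ATP) after 24 h compound exposure at 37 C; LYMP2-025 human lymphoblastoid cells, 2500/well, complete medium. Tetraoctylammonium bromide positive control. AC50 by Hill equation fit of qHTS concentration-response.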

[2] = Cell Viability - LYMP2-002 (AID 977);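 note: series mostly up to about 92 µM; plate controls were DMSO only for no effect and 92 µM tetraoctylammonium bromide for full effect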
In short: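 Human lymphoblastoid cells, 2500/well, complete medium; 5 h 37 C settle; compound 24 h 37 C; CellTiter-Glo, 30 min RT; luminescence. Decrease in ATP = cytotoxicity; AC50 via Hill equation.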

[3] = Cell Viability - LYMP2-006 (AID 978);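 note: series mostly up to about 92 µM; cells exposed to compound for 24 hours; % is set by controls: 0 for no effect and ±100 for the full control effect; nearly all actives have a fitted effect of over 60% in size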
In short: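 Concentration-dependent loss of intracellular ATP in a human lymphoblastoid line after 24 hr treatment at 37 C was measured by CellTiter-Glo luminescence, with AC50 values obtained from standard Hill-equation modelling.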

[4] = Cell Viability - LYMP2-007 (AID 979);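 note: cells exposed to compound for 24 h before reading; 0% = DMSO only and the negative end = 92 µM tetraoctylammonium bromide; nearly all actives have a fitted effect of over 60% in size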
In short: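 qHTS cytotoxicity: 2500 cells/well, 5 hr 37 C settle, compound 24 hr 37 C, CellTiter-Glo 30 min RT, luminescence. Decrease in ATP = toxicity. AC50 by standard Hill equation; tetraoctylammonium bromide positive control.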

[5] = Cell Viability - LYMP2-008 (AID 980); note: % is set by controls: 0 for no effect and ±100 for the full control effect; nearly all actives have a fitted effect of over 60% in size
In short: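 Luminescent ATP read-out (CellTiter-Glo, 30 min RT) after 24 hr compound exposure at 37 C of human lymphoblastoid cells in complete medium. Decrease in ATP taken as cytotoxicity; AC50 derived by standard Hill fit of qHTS concentration-response data.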

[6] = Cell Viability - LYMP2-010 (AID 981);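 note: cells exposed to compound for 24 hours at 37 °C; % is set by controls: 0 for no effect and ±100 for the full control effect; nearly all actives have a fitted effect of over 55% in size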
In short: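 qHTS cytotoxicity, 1536-well: 2500 cells/well, 5 hr settle, 24 hr compound at 37 C, CellTiter-Glo 30 min RT, luminescence read. Decrease in ATP = toxicity; AC50 via standard Hill equation. Positive control tetraoctylammonium bromide.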

[7] = Cell Viability - LYMP2-012 (AID 982);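 note: cellular ATP by luciferase luminescence where a drop means cytotoxicity; cells exposed to compound for one day before reading; 0% = DMSO only and full loss = 92 µM tetraoctylammonium bromide; nearly all actives have a fitted effect of over 55% in size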
[8] = Cell Viability - LYMP2-014 (AID 983);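 note: series mostly up to about 92 µM; plate controls were DMSO only for no effect and 92 µM tetraoctylammonium bromide for full effect; nearly all actives have a fitted effect of over 50% in size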
In short: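 2500 cells/well, 5 hr 37 C; cpd 24 hr 37 C, complete medium; CellTiter-Glo 30 min RT, luminescence; ATP loss = toxicity; AC50 via Hill eqn; tetraoctylammonium bromide positive control.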

[9] = Cell Viability - LYMP2-016 (AID 984);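 note: cells exposed to compound for 24 hours at 37 °C; % is set by controls: 0 for no effect and ±100 for the full control effect; nearly all actives have a fitted effect of over 55% in size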
In short: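 Acute toxicity in a Coriell human lymphoblastoid line is scored as loss of intracellular ATP over 24 h of treatment in complete medium. CellTiter-Glo signal is fitted across concentrations with the Hill equation to give AC50.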

[10] = Cell Viability - LYMP2-018 (AID 985);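 note: plate controls were DMSO only for no effect and tetraoctylammonium bromide at 92 µM for full effect; nearly all actives have a fitted effect of over 50% in size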
In short: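 2500 cells/well; 5 hr 37 C; cmpd 24 hr 37 C, complete medium; CellTiter-Glo 30 min RT; luminescence. Tetraoctylammonium bromide positive control. AC50 via Hill fit.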

[11] = Cell Viability - LYMP2-020 (AID 986);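 note: series mostly up to about 92 µM; plate controls were DMSO only for no effect and tetraoctylammonium bromide at 92 µM for full effect; nearly all actives have a fitted effect of over 55% in size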
In short: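 qHTS, 2500 cells/well; 5 hr then 24 hr compound exposure, 37 C; CellTiter-Glo luminescence after 30 min RT; ATP decrease taken as cytotoxicity; AC50 via Hill equation; tetraoctylammonium bromide positive control.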

[12] = Cell Viability - LYMP2-022 (AID 987)
In short: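 Luminescent ATP read-out (CellTiter-Glo, 30 min, RT) after 24 hr, 37 C compound exposure of 2500 human lymphoblastoid cells/well in complete medium. Cytotoxicity taken as concentration-dependent ATP loss; AC50 from standard Hill equation.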

[13] = Cell Viability - LYMP2-024 (AID 988);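 note: plate controls were DMSO only for no effect and 92 µM tetraoctylammonium bromide for full effect; nearly all actives have a fitted effect of over 60% in size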
In short: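 ATP-based luminescence (CellTiter-Glo, 30 min RT) after 24 h compound exposure at 37 C of 2500 lymphoblastoid cells/well; decrease in ATP taken as cytotoxicity. qHTS concentration-response fitted to standard Hill equation for AC50.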

[14] = Cell Viability - LYMP2-026 (AID 989); note: % is set by controls: 0 for no effect and ±100 for the full control effect; nearly all actives have a fitted effect of over 50% in size
In short: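 qHTS cytotoxicity: 2500 cells/well, 5 hr 37 C, compound 24 hr 37 C, CellTiter-Glo 30 min RT, luminescence. Tetraoctylammonium bromide positive control. AC50 via standard Hill fit.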

[15] = Cell Viability - LYMP1-002 - Assay at 24 hr (AID 993); note: % is set by controls: 0 for no effect and ±100 for the full control effect
In short: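 CellTiter-Glo luminescence (intracellular ATP) after 24 h compound exposure, 37 C, in LYMP1-002 human lymphoblastoid cells; decreased ATP taken as cytotoxicity. AC50 from standard Hill fit of concentration-response curves.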

[16] = Cell Viability - LYMP1-002 - Assay at 40 hr (AID 994)
In short: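 qHTS cytotoxicity; 2500 cells/well, 5 hr 37 C settle, compound 40 hr 37 C. CellTiter-Glo, 30 min RT, luminescence (ATP). Concentration-response, Hill fit → AC50. Pos. ctrl tetraoctylammonium bromide.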

[17] = qHTS Assay for Identification of Small Molecule Inducers of Hypoxia Response (AID 2120; active = well fitted curve in the direction sought with a large enough effect in the signal ratio, with a control signal flat, not every such curve was filed as active; the % refers to the signal ratio; note: 0% is about no effect)
In short: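 Read-out: CCF4 FRET emission ratio 460nm/530nm (excitation 405nm), converted to %Activity, with AC50 fitted across a compound titration. ME-180 cells carried an HRE-driven beta-lactamase reporter; compound exposure 17 h, 37 degrees C.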

[18] = target: Estrogen receptor (Homo sapiens) (UniProt P03372); experiment: qHTS assay for small molecule antagonists of estrogen receptor alpha signaling (AID 588513; active = well fitted curve in the direction sought with a large enough effect in the signal ratio, with a control signal flat, not every such curve was filed as active; the % refers to the signal ratio; note: % is set by controls: 0 for no effect and ±100 for the full control effect)
In short: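 Cells were plated at 5000/well and incubated 4 h at 37 C. Compounds were added as 1:2 dilution series, duplicates. 17-beta-estradiol (0.5nM final) was added for 18 h before CCF4 detection.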

[19] = target: Estrogen receptor (Homo sapiens) (UniProt P03372); experiment: qHTS assay for small molecule agonists of estrogen receptor alpha signaling (AID 588514; calls by dose curve;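 note: 0% = vehicle only and 100% = reference agonist; nearly all actives have a fitted effect of over 70% in size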)
In short: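 Read-out: CCF4 fluorescence from a beta-lactamase reporter in ER-alpha-UAS-bla HEK 293 cells after 18 hrs of compound exposure at 37 C. Normalized to 20 nM 17-beta-estradiol (100%) and DMSO (0%).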

[20] = target: Androgen receptor (Homo sapiens) (UniProt P10275); experiment: qHTS assay for small molecule agonists of androgen receptor signaling (AID 588515; active = well fitted curve in the direction sought with a large enough effect in the signal ratio, with a control signal flat; the % refers to the signal ratio; note: % is set by controls: 0 for no effect and ±100 for the full control effect); conditions: AR-UAS-bla HEK293, beta-lactamase ratio, agonist 16 h; active compounds read high
In short: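 Stimulation of an AR-responsive β-lactamase reporter in GripTite HEK293 cells was measured after 16 h compound exposure at 37 °C, via CCF4 fluorescence after 2 h RT. EC50 from Hill fits, normalized to R1881 at 30 nM.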

Chain of Androgen receptor (Homo sapiens) (P10275 whole entry, looked up): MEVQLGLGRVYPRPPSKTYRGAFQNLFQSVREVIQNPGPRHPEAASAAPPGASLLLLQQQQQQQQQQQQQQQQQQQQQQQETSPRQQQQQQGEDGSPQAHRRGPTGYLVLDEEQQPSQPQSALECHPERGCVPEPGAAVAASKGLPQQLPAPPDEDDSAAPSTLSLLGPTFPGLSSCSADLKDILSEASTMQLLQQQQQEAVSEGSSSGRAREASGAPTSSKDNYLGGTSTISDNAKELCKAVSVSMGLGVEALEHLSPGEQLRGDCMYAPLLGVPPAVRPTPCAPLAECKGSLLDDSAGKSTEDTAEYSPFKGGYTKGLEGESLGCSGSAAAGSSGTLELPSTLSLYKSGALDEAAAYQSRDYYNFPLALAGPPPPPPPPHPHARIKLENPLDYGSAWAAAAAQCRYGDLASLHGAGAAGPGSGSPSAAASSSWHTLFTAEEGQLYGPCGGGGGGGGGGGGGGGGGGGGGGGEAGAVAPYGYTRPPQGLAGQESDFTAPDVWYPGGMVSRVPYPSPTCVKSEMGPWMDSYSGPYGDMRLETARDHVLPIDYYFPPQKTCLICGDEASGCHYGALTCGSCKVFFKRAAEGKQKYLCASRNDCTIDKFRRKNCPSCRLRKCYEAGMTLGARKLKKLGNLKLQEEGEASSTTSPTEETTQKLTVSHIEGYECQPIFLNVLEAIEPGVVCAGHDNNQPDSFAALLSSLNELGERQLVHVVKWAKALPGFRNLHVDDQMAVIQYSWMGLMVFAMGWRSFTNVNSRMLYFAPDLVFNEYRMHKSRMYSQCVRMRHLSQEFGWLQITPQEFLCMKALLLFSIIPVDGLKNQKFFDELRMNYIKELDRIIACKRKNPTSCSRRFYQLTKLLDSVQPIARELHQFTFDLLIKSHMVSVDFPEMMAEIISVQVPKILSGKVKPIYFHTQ
Chain of Estrogen receptor (Homo sapiens) (P03372 whole entry, looked up): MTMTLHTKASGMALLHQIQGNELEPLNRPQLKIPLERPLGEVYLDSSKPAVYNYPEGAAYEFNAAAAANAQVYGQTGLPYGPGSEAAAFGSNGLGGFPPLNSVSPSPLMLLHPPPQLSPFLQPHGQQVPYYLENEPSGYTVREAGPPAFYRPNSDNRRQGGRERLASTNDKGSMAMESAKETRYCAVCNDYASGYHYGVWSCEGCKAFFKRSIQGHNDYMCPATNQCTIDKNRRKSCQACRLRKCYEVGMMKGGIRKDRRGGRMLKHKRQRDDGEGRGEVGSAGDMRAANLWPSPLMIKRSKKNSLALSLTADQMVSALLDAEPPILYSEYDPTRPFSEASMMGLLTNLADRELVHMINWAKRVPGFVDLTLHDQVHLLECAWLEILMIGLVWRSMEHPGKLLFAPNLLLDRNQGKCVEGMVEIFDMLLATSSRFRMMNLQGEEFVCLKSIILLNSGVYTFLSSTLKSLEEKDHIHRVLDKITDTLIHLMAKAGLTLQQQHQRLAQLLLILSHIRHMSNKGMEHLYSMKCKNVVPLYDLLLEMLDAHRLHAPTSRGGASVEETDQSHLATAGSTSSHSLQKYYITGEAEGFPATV

O=C1NC(=O)c2cc([N+](=O)[O-])ccc21
inactive: Potency [1] | Potency [2] | Potency [3] | Potency [4] | Potency [5] | Potency [6] | Potency [7] | Potency [8] | Potency [9] | Potency [10] | Potency [11] | Potency [12] | Potency [13] | outcome [14] | Potency [15] | Potency [16] | outcome [17] | outcome [18] | Potency [19] | activation [20] -13.5%

Nc1cccc([N+](=O)[O-])c1
inactive: Potency [1] | Potency [2] | Potency [3] | Potency [4] | Potency [5] | Potency [6] | Potency [7] | Potency [8] | Potency [9] | Potency [10] | Potency [11] | Potency [12] | Potency [13] | outcome [14] | Potency [15] | Potency [16] | outcome [17] | outcome [18] | Potency [19] | activation [20] -5.67%

C1CCC2OC2C1 (stereo not drawn)
inactive: Potency [1] | Potency [2] | Potency [4] | Potency [5] | Potency [6] | Potency [7] | Potency [8] | Potency [9] | Potency [10] | Potency [11] | Potency [13] | outcome [14] | Potency [15] | Potency [16] | outcome [17] | outcome [18] | Potency [19] | activation [20] -3.32%

Nc1cc(S(=O)(=O)O)ccc1O
inactive: Potency [1] | Potency [2] | Potency [4] | Potency [5] | Potency [6] | Potency [7] | Potency [8] | Potency [9] | Potency [10] | Potency [11] | Potency [12] | Potency [13] | outcome [14] | Potency [15] | Potency [16] | outcome [17] | outcome [18] | Potency [19] | activation [20] 14.7%

BrC(Br)C(Br)Br
inactive: Potency [1] | Potency [2] | Potency [3] | Potency [4] | Potency [5] | Potency [7] | Potency [8] | Potency [10] | Potency [11] | Potency [12] | Potency [13] | outcome [14] | Potency [15] | Potency [16] | outcome [17] | outcome [18] | Potency [19] | activation [20] 2.87%

Cc1ccccc1C(N)=O
inactive: Potency [1] | Potency [2] | Potency [3] | Potency [4] | Potency [5] | Potency [6] | Potency [7] | Potency [8] | Potency [9] | Potency [10] | Potency [11] | Potency [12] | Potency [13] | outcome [14] | Potency [15] | Potency [16] | outcome [17] | outcome [18] | Potency [19]

NC(=O)c1cccc([N+](=O)[O-])c1
inactive: Potency [1] | Potency [2] | Potency [3] | Potency [4] | Potency [5] | Potency [6] | Potency [7] | Potency [8] | Potency [9] | Potency [11] | Potency [12] | Potency [13] | outcome [14] | Potency [15] | Potency [16] | outcome [17] | outcome [18] | Potency [19] | activation [20] 2.01%

NC(N)=S
inactive: Potency [1] | Potency [2] | Potency [3] | Potency [4] | Potency [5] | Potency [6] | Potency [7] | Potency [8] | Potency [9] | Potency [10] | Potency [11] | Potency [12] | Potency [13] | outcome [14] | Potency [15] | Potency [16] | outcome [17] | outcome [18] | Potency [19]

C=CC(=O)NC(C)C
inactive: Potency [1] | Potency [2] | Potency [3] | Potency [4] | Potency [5] | Potency [6] | Potency [7] | Potency [8] | Potency [9] | Potency [10] | Potency [11] | Potency [12] | Potency [13] | outcome [14] | Potency [15] | Potency [16] | outcome [17] | outcome [18] | Potency [19]

Cc1cc([N+](=O)[O-])ccc1N
inactive: Potency [1] | Potency [2] | Potency [3] | Potency [4] | Potency [5] | Potency [6] | Potency [7] | Potency [8] | Potency [9] | Potency [10] | Potency [11] | Potency [12] | Potency [13] | outcome [14] | Potency [15] | Potency [16] | outcome [17] | outcome [18] | Potency [19]

CCc1ccccc1
inactive: Potency [1] | Potency [2] | Potency [3] | Potency [4] | Potency [5] | Potency [6] | Potency [7] | Potency [8] | Potency [9] | Potency [10] | Potency [11] | Potency [12] | Potency [13] | outcome [14] | Potency [15] | Potency [16] | outcome [17] | outcome [18] | Potency [19]

OCCO
inactive: Potency [2] | Potency [4] | Potency [5] | Potency [6] | Potency [7] | Potency [8] | Potency [9] | Potency [10] | Potency [11] | Potency [12] | Potency [13] | outcome [14] | Potency [15] | Potency [16] | outcome [17] | outcome [18] | Potency [19] | activation [20] -10.8%

OC(CCl)CCl
inactive: Potency [1] | Potency [2] | Potency [3] | Potency [4] | Potency [5] | Potency [6] | Potency [7] | Potency [8] | Potency [9] | Potency [10] | Potency [11] | Potency [12] | Potency [13] | outcome [14] | Potency [15] | Potency [16] | outcome [17] | outcome [18] | Potency [19]

O=C(O)c1cc(Cl)cc(Cl)c1
inactive: Potency [1] | Potency [2] | Potency [3] | Potency [4] | Potency [5] | Potency [6] | Potency [7] | Potency [8] | Potency [9] | Potency [10] | Potency [11] | Potency [12] | Potency [13] | outcome [14] | Potency [15] | Potency [16] | outcome [17] | outcome [18] | Potency [19]

Cc1cscn1
inactive: Potency [1] | Potency [2] | Potency [3] | Potency [4] | Potency [5] | Potency [6] | Potency [7] | Potency [8] | Potency [9] | Potency [10] | Potency [11] | Potency [12] | Potency [13] | outcome [14] | Potency [15] | Potency [16] | outcome [17] | outcome [18] | Potency [19]

Cc1ccc(S(=O)(=O)NC2CCCCC2)cc1
inactive: Potency [1] | Potency [2] | Potency [3] | Potency [4] | Potency [5] | Potency [6] | Potency [7] | Potency [8] | Potency [9] | Potency [10] | Potency [11] | Potency [12] | Potency [13] | outcome [14] | Potency [15] | Potency [16] | outcome [17] | outcome [18] | Potency [19]
